Bioassay records deposited in PubChem BioAssay by National Center for Advancing Translational Sciences (NCATS).
Hits are enriched below; roughly 6.1% of the tested compounds scored in any of these assays.
ATXN2 expr inh – inhibitors of ATXN2 expression; AID 1745845; HEK-293 ATXN2-luciferase reporter, luminescence, 24 h; Potency, µM (doses to about 57 µM), hits mostly inhibitors; 360,000 tested, 0.72% active; note: nearly all actives have a fitted effect of over 55% in size
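qHTS (up to 57 uM final) was run with 24 h compound exposure of reporter cells at 37 °C. Each well was multiplexed: SteadyGlo luminescence measured ATXN2-luciferase expression after a fluorogenic Gly-Phe-AFC viability readout (25 uM final).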
S2 tox – cell viability loss in ATXN counter-screen. 400,000 tested, 0.49% active. S2 cells (HEK-293 line with an ATXN2-luciferase reporter) viability, CellTiter-Fluor protease fluorescence, 24 h. Potency, µM (doses to about 56.7 µM), actives largely listed as cytotoxic; note: nearly all actives have a fitted effect of over 40% in size
HepG2 viability – HepG2 cytotoxicity, counter-screen for TGF-b inhibitors; 410,000 tested, 0.76% active; HepG2 CAGA-GFP viability, ATP luminescence, 18 h; AID 588856; Potency, µM (series often up to 46.1 µM), actives largely listed as cytotoxic
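CellTiter-Glo luminescence gave cytotoxicity after 18 hours at 37 degrees C. The cells were HepG2 CAGA-GFP in 1% FBS DMEM, stimulated with 500 pg/mL TGF-beta after compound addition. %Activity was normalised to no-cell wells (complete cell-killing) and DMSO (no toxicity), and curves were fitted and classified.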
TGFb SMAD3 inh – blocks TGF-b signaling; HepG2 CAGA-GFP TGF-b/SMAD3 reporter, GFP fluorescence, 18 h; TGF-beta stimulated, 500 pg/mL final; Potency, µM (highest dose often 46.1 µM), hits mostly inhibitors; 410,000 tested, 1.2% active; note: nearly all actives have a fitted effect of over 65% in size
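Per well, imaged GFP fluorescence of HEPG2 CAGA-GFP cells gives the signal; cells get compound, then TGF-beta (500 pg/mL final), 18 h at 37 degrees C; %Activity versus -TGF-beta and +DMSO controls.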
VP16 counter – Gal4-VP16 reporter inhibition counter-screen; Drosophila S2 Gal4-VP16 UAS-luciferase, luminescence, 20 h; Potency, µM (titrated, usually from 53.6 µM), hits mostly inhibitors; 310,000 tested, 3.5% active; AID 2546;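 note: Gal4-VP16 expression switched on by copper sulfate through the metallothionein promoter; nearly all actives have a fitted effect of over 50% in size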
RORgamma inh – blocks mouse ROR gamma transcriptional activity; P51450; 310,000 tested, 5.4% active; Drosophila S2 Gal4-RORgamma UAS-luciferase reporter, 20 h; Potency, µM (titrated, usually from 53.6 µM), hits mostly inhibitors; AID 2551; note: nearly all actives have a fitted effect of over 60% in size
Target sequence (P51450 whole entry, looked up, the tested form may be a part): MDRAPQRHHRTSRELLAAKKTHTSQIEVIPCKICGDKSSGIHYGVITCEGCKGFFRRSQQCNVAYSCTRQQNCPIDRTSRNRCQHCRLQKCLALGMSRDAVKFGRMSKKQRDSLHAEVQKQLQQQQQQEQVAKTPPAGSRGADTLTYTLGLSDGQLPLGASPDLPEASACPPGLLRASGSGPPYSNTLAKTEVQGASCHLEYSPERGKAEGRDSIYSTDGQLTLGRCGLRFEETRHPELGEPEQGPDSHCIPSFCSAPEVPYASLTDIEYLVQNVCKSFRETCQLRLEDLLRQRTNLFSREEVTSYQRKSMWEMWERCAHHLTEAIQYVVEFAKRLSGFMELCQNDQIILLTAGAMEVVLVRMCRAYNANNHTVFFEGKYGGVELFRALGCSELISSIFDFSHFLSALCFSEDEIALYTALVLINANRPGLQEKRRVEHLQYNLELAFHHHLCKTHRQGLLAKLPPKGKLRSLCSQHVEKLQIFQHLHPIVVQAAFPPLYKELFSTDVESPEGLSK
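In this cell-based reporter format, copper sulfate (700 uM final) drives Gal4–ROR gamma fusion expression from a metallothionein promoter in Drosophila Schneider cells; compounds preincubated 1 hr, reporter read after 20 hr at ambient temperature.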
A number is an active result; 0 = inactive; ? = inconclusive; - = no result shown; [ ] = another dose, or the depositor's remark. Calls come from the whole dose curve; as a rule, active = well fitted curve in the direction sought with a large enough effect; inconclusive = small, poorly fitted or top-dose-only effect, or another doubt; inactive = no such curve, though single readings can be large; an effect the other way counts as inactive or inconclusive.

SMILES | ATXN2 expr inh | S2 tox | HepG2 viability | TGFb SMAD3 inh | VP16 counter | RORgamma inh
NC(=O)N/N=C/c1cn(-c2ccccc2)nc1-c1cccs1 | 0 | 0 | 0 | 0 | 0 | 0
NC(=O)N[C@@H](CCC(=O)O)C(=O)O | 0 | 0 | - | - | - | -
Cc1cc(C)c2c(=O)n(CC(=O)Nc3ccc(Br)c(C)c3)sc2n1 | - | 0 | 0 | ? | ? | 13µM
Cn1c2ccccc2c2ccc3c(c21)C(=O)C=CC3=O | ? | 5.97µM | 0 | 0 | - | -
CN(C)c1ncnc2ccc(-c3cccc(NS(C)(=O)=O)c3)cc12 | - | - | - | - | 0 | ?
CCSc1nnc(SCC(=O)NC2CCCCC2)s1 | 0 | 0 | 2µM | 0 | - | -
CCOc1ccc(N(C(=O)c2ccccc2F)S(=O)(=O)c2ccc3c(c2)n(C)c(=O)n3C)cc1 | 0 | 0 | 0 | 0 | - | -
CNC(=O)[C@@H]1C[C@H](Sc2nc3ccccc3[nH]2)CN1Cc1cccc(C(F)(F)F)c1 | - | 0 | - | - | - | -
Cc1cc(/C=N/NC(=O)c2cccc([N+](=O)[O-])c2)c(C)n1-c1ccccc1 | - | 0 | 0 | 0 | 4.47µM | 3.55µM
O=C(Cc1ccc(OCCc2ccccc2)cc1)NO | - | - | 0 | 0 | - | -
CCCN(CC)C(CC)C(=O)Nc1c(C)cccc1C (centres undefined) | - | 0 | - | - | - | -
COc1ccc(Cl)cc1NS(=O)(=O)c1cc(-c2cc(C)no2)ccc1C | - | - | 0 | 0 | - | -
S=c1[nH]nc(-c2ccc(Cl)cc2)n1-c1ccc2c(c1)OCCO2 | 0 | 0 | 0 | 0 | 7.08µM | 3.16µM
CCC(CC)c1nnc(NC(=O)c2cc(-c3ccccc3)nc3ccccc23)s1 | 0 | 0 | 0 | 0 | 11µM | 10µM
CCSS(=O)(=O)c1cccc2cccnc12 | ? | 0 | 0 | ? | ? | 22.4µM
C=CCn1c(O)c(N=NC(=S)Nc2ccc(OC)c(Cl)c2)c2ccccc21 | 0 | ? | 0 | 0 | 4µM | 2.8µM
O=C(CSCC(=O)NN=Cc1ccccc1O)NN=Cc1ccccc1O | ? | ? | 0 | 0 | - | -
CC(=O)c1cccc(NC(=O)CCn2nc(C)c(S(=O)(=O)N(C)C)c2C)c1 | - | - | 0 | 0 | - | -
CCOC(=O)c1cnc(-n2nc(C)cc2C)nc1Nc1ccccc1OC | - | - | - | - | 2.24µM | 1.26µM
COCC(=O)N/N=C\c1ccc(OC/C=C/c2ccccc2)c(OC)c1 | 0 | 0 | 0 | ? | ? | 12.6µM
CCCC(=O)NC(c1ccc(Cl)cc1Cl)c1ccc2cccnc2c1O (centres undefined) | ? | 0 | 0 | ? | 2µM | 5.6µM
Cc1ccc(/C=N/Nc2cccc3cccnc23)c(O)c1 | 0 | 0 | 0 | 0 | ? | 10µM
COc1ccccc1C(=O)N(Cc1cc2cccc(C)c2nc1N1CCC(O)CC1)C1CC1 | - | 0 | - | - | - | -
Oc1ccc(COCc2ccccc2)c2cccnc12 | 0 | 0 | 0 | 0 | ? | 0.56µM
CN(Cc1ccccc1F)c1ncnc2sccc12 | 0 | 0 | 0 | 0 | 0 | 0
SMILES | ATXN2 expr inh | S2 tox | HepG2 viability | TGFb SMAD3 inh | VP16 counter | RORgamma inh
C=C1CC2(OC1=O)c1ccccc1CCc1ccccc12 | 6µM | - | 14µM | 8.9µM | - | -
Cc1nc(-n2[nH]c3c(c2=O)CCCC3)[nH]c(=O)c1Cc1ccccc1 | 8.91µM | 17.8µM | 0 | 0 | 2.51µM | 2.24µM
Cc1nc2ccccc2nc1-c1csc(-c2ccccc2)n1 | - | - | 0 | ? | - | -
Cc1nc([N+](=O)[O-])c(Br)n1Cc1ccc(Cl)c(Cl)c1 | - | 20µM | 0 | ? | ? | 7.1µM
O=C1NC2C3CC(c4ccccc43)C12 (centres undefined) | - | ? | 0 | 0 | - | -
CCCCOc1ccc(NC(=S)Nc2cc(C)nc(SCCCC)n2)cc1 | 0 | 0 | 0 | 0 | 1µM | 1.4µM
COc1ccc(CCNc2oc(COc3ccc(F)cc3)nc2C#N)cc1 | 0 | 0 | 0 | 15.8µM | 0 | 0
C=C1CCc2c([nH]c3ccc(OCC(C)C)cc23)C1=O | ? | ? | 2.51µM | 5.01µM | ? | 14.1µM
Cc1cccc2sc(N(CCCN(C)C)C(=O)c3ccc(S(=O)(=O)N4CCc5ccccc5C4)cc3)nc12 | 0 | ? | 0 | 0 | 11.2µM | ?
CC1CCN(c2nn3c(=O)c(C(=O)NCCc4ccc(Cl)cc4)cnc3s2)CC1 | 0 | 0 | 0 | 0 | - | -
COc1ccc2c(c1)OC(C)CN(CCC(=O)NCC1OCCc3ccccc31)C2 (centres undefined) | - | 0 | - | - | - | -
COC(=O)C1CCN(Cc2ccc3c(c2)CN(C(=O)c2cc4cc(F)ccc4[nH]2)CCO3)CC1 | - | 0 | - | - | - | -
Nn1c(=S)[nH]c2sc3c(c2c1=O)CCCC3 | 0 | 0 | 0 | 0 | - | -
O=C(CCCSc1nc2ccccc2s1)NCc1ccco1 | 0 | 0 | 0 | 0 | 11.2µM | 14.1µM
CC(C)(C)c1nnc(NS(=O)(=O)c2cc(Cl)ccc2Cl)s1 | 0 | 0 | 0 | 0 | 0 | 0
CC(=O)Nc1ccc2[nH]c3ccccc3c2c1 | 0 | 0 | 0 | 0 | 0 | 0
CC(/C=C/c1ccc2c(c1)OCO2)=N\NC(=O)c1ccccc1 | 0 | 0 | 0 | 0 | 16µM | 5.6µM
COc1ccccc1-c1ccnc(-n2ncc(C(=O)NCCc3cccnc3)c2C)n1 | - | 0 | - | - | - | -
COc1cc([N+](=O)[O-])cc(/C=N/NC(=O)CC#N)c1O | - | - | - | - | 0 | 0
CCN(CC)S(=O)(=O)c1cc(C(=O)OCC(=O)Nc2ccc(-c3nc4ccc(C)cc4s3)cc2)ccc1F | 0 | 0 | 0 | 0 | 8.91µM | 12.6µM
Nc1nonc1C(=O)NCCNCc1cccc(Cl)c1Cl | 0 | 0 | 0 | 0 | - | -
Cc1cccc(-n2ncc(C(=O)Nc3ccc4c(c3)OCO4)c2C2CCN(C(=O)OC(C)(C)C)CC2)c1 | - | - | 0 | ? | - | -
Cc1[nH]c2ccccc2c1/C=N/Nc1nc(Nc2ccc(F)cc2)nc(N2CCOCC2)n1 | 0 | 0 | 0 | 0 | 5.6µM | 2.5µM
O=C(O)c1ccc(-c2noc(-c3ccccc3F)n2)cc1 | 0 | 0 | 0 | 0 | 10µM | -
COC(=O)c1cccc(-c2ccc(C(c3c(C)[nH][nH]c3=O)c3c(C)[nH][nH]c3=O)o2)c1 | 0[11.3 µM] | 0 | 0 | ? | 0 | 11µM
S=c1[nH]nc(Cn2nnc3ccccc32)n1-c1ccc(Cl)cc1 | 0 | 0 | 0 | 0 | 0 | ?
COc1cc(CNCCCCO)ccc1OCc1ccccc1F | 0 | 0 | 0 | 0 | 0 | 0
Cc1ccc(Cn2c(C(=O)O)c(CNCc3cccs3)c3ccc(C)cc32)cc1 | ? | ? | 0 | ? | - | -
CC(C)C(C)(C#N)NC(=O)CSc1nc2scc(-c3ccc(F)cc3)c2c(=O)n1Cc1ccccc1 (centres undefined) | 0 | ? | 0 | 0 | ? | 18µM
